PubChem BioAssay (NCI)
Compounds without any hit were thinned out: in the full panel of roughly 83,000, 20% have a hit.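 Step 1: grow cells in 96-well plates. Step 2: add test compound at a single concentration. Step 3: incubate 48 h. Step 4: record percent growth.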 The source made the active and inactive calls. The calls were made as follows: active = growth percent below 10; inactive = the rest.

Legend:
Experiment in all cases: NCI-60 one-dose screen, 48 h (100 = growth as untreated, 0 = no growth, -100 = all killed)
Details in all cases: 10 µM unless noted
[1] = test system: HCT-15 colon
[2] = test system: HT29 colon
[3] = test system: SNB-75 CNS
[4] = test system: SNB-19 CNS
[5] = test system: U251 CNS
[6] = test system: PC-3 prostate
[7] = test system: SK-MEL-5 melanoma
[8] = test system: UACC-62 melanoma
[9] = test system: LOX IMVI melanoma
[10] = test system: SK-MEL-28 melanoma
[11] = test system: SK-MEL-2 melanoma
[12] = test system: EKVX NSCLC
[13] = test system: SN12C renal
[14] = test system: UO-31 renal
[15] = test system: TK-10 renal
[16] = test system: ACHN renal
[17] = test system: CAKI-1 renal
[18] = test system: A498 renal
[19] = test system: CCRF-CEM leukemia
[20] = test system: MOLT-4 leukemia

Measured: growth

COc1ccc(-c2nc(C(Cl)Cl)nc3cc(-c4ccccc4)nn23)cc1
active: [1] 4.52% | [2] -20.2% | [3] -9.44% | [4] 5.79% | [5] -51.7% | [10] -46.4% | [12] -3.98% | [16] -55.3% | [17] -14.5% | [18] -33.4% | [20] 4.01%
inactive: [6] 35.5% | [7] 34.1% | [8] 37.9% | [9] 23.7% | [11] 77.4% | [13] 29.1% | [14] 25.7% | [15] 33.1% | [19] 18.2%

COc1ccc(OC)c(-c2nc(SCC(=O)c3ccc(Br)cc3)nc(Nc3ccc(S(N)(=O)=O)cc3)c2C#N)c1
inactive: [1] 22.1% | [2] 27.2% | [3] 22.1% | [4] 49.9% | [5] 37.6% | [6] 35.3% | [7] 56.1% | [8] 42.7% | [9] 32.6% | [10] 57.7% | [11] 30.4% | [12] 63.7% | [13] 49.1% | [14] 59.2% | [15] 96.3% | [16] 55.9% | [17] 34.4% | [18] 26.4% | [19] 35.4% | [20] 28.5%

CCNC(=O)Oc1ccc(/C(=C(/C)c2ccccc2)c2ccc(OCCN3CCCCCC3)cc2)cc1
inactive: [4] 12.7% | [6] 13.1% | [8] 16.5% | [12] 52.4% | [13] 26.4% | [15] 66.5% | [16] 18.9% | [18] 26.6%
active: [1] 3.38% | [2] -14.2% | [3] -0.681% | [5] -44.6% | [7] -94.7% | [9] -14.8% | [10] -41.8% | [11] -30% | [14] -20.3% | [17] 8.75% | [19] 7.24% | [20] 2.51%

O=C(CSc1nc2ccccc2c(=O)n1-c1ccccc1)Nc1cccc(C(=O)/C=C/c2ccccc2Cl)c1
inactive: [1] 92.7% | [2] 102% | [3] 85.6% | [4] 93.3% | [5] 97.7% | [6] 99.4% | [7] 99.3% | [8] 95.5% | [9] 103% | [10] 107% | [11] 105% | [12] 99.4% | [13] 102% | [14] 90.7% | [15] 138% | [16] 103% | [17] 95.9% | [18] 116% | [19] 113% | [20] 106%

CNC(=O)c1c(NC(=O)c2cccc(C(F)(F)F)c2F)sc2c1CCC(=O)C2
active: [1] 5.54% | [2] 9.35% | [3] 0.105% | [5] 4.78% | [7] -83.7% | [8] 7.56% | [11] 8.04% | [14] -29.2% | [16] 4.75% | [17] -30.6% | [18] -1.35% | [20] 7.37%
inactive: [4] 16.5% | [6] 14.9% | [9] 16% | [10] 47.8% | [12] 13.1% | [13] 10% | [15] 34.6% | [19] 13.6%

Brc1ccccc1/C=N/Nc1nc(N/N=C/c2ccccc2Br)nc(N2CCOCC2)n1
inactive: [1] 81.1% | [2] 74% | [3] 132% | [4] 101% | [5] 96.5% | [6] 84% | [7] 69.6% | [8] 102% | [9] 103% | [10] 99.3% | [11] 96.3% | [12] 80.2% | [13] 98.8% | [14] 78.6% | [15] 99.4% | [16] 93.6% | [17] 109% | [18] 50.2% | [19] 80.1% | [20] 72.6%

Fc1ccc(-c2cc3nc(C(Cl)Cl)nc(-c4ccco4)n3n2)cc1
active: [1] 4.34% | [2] -13.4% | [4] 0.644% | [5] -9.36% | [6] -19.2% | [10] -24.5% | [12] -8.73% | [14] -14.5% | [15] -11.7% | [16] -35.3% | [17] -23.7% | [18] -38.6%
inactive: [3] 55.7% | [7] 95.9% | [8] 17.2% | [9] 93.5% | [11] 55.1% | [13] 59.1% | [19] 85.2% | [20] 59.7%

COc1ccc([C@@H]2c3[nH]c4ccccc4c3C[C@H]3C(=O)N(C4CCN(CC5CCCCC5)CC4)CC(=O)N23)c(OC)c1
active: [2] 1.45%
inactive: [1] 56.5% | [3] 83.2% | [4] 86.4% | [5] 72.4% | [6] 49.3% | [7] 73.3% | [8] 93.9% | [9] 54.3% | [10] 89.1% | [11] 95.9% | [12] 61.6% | [13] 81.6% | [14] 37.3% | [15] 98.2% | [16] 81.3% | [17] 44.7% | [18] 78.9% | [19] 60.5% | [20] 46.1%

CC(C)(C)c1ccc(C(=O)Nc2sc3c(c2C(N)=O)CCC(O)C3)cc1 (stereo not given)
inactive: [3] 98.1% | [4] 64.9% | [5] 54% | [6] 54.1% | [7] 38.5% | [8] 39.4% | [10] 49.3% | [11] 80.3% | [12] 62.9% | [13] 74.8% | [14] 49.1% | [15] 82.8% | [16] 25.4% | [18] 78% | [19] 53.1% | [20] 56.4%
active: [1] 6.55% | [2] 2.76% | [9] -70% | [17] 5.67%

Cc1ccc(-c2nn(-c3ccccc3)cc2/C=C/C(=O)c2ccc(NC(=O)CCCCCCC(=O)NO)cc2)cc1
inactive: [1] 68% | [2] 61.4% | [3] 102% | [4] 81.9% | [5] 79.2% | [6] 74.6% | [7] 91.7% | [8] 53.3% | [9] 62.2% | [10] 89% | [11] 88.2% | [12] 85.8% | [13] 73.5% | [14] 52.2% | [15] 70.2% | [16] 87.9% | [17] 58.1% | [18] 58.2% | [19] 38.8% | [20] 38.5%

Oc1cccc2ccc(-c3nnc(SCc4ccc(O)c5ncccc45)o3)nc12
inactive: [2] 56.8% | [3] 34.3% | [4] 12.9% | [5] 13.3% | [10] 35.2% | [12] 17.5% | [15] 27.9% | [18] 35.2% | [19] 19.6% | [20] 17.4%
active: [1] 8.78% | [6] 9.67% | [7] -63.7% | [8] 9.35% | [9] 8.81% | [11] 8.17% | [13] 7.07% | [14] -6.85% | [16] 7.94% | [17] 8.28%

CS(=O)(=O)Nc1cc(-c2ccc3ncc(C#N)c(Nc4cccc(Cl)c4F)c3c2)cnc1Cl
inactive: [3] 47.9% | [13] 16.1% | [16] 12.7%
active: [1] 8.27% | [2] 2.88% | [4] 5.43% | [5] -8.19% | [6] -16.3% | [7] -89.9% | [8] -32% | [9] -62.2% | [10] 2.61% | [11] -71.3% | [12] -5.3% | [14] -16.1% | [15] -31% | [17] -5.21% | [18] -50.9% | [19] 2.5% | [20] -11.1%

Cc1nn(-c2ccccc2)c2ncnc(N/N=C/c3cccc(O)c3)c12
inactive: [1] 22.8% | [2] 81% | [3] 33.2% | [4] 49% | [5] 40.8% | [6] 42.6% | [7] 30.5% | [8] 32.7% | [9] 29% | [10] 54.2% | [11] 22.6% | [12] 81.6% | [13] 44.4% | [14] 40.7% | [15] 56.4% | [16] 50.6% | [17] 48.7% | [18] 48.2% | [19] 27% | [20] 22%

C#C[C@]1(O)CC[C@H]2[C@@H]3CC=C4c5sc(-c6ccc7c(c6)OCO7)nc5CC[C@]4(C)[C@H]3CC[C@@]21C
active: [2] 8.04% | [3] -3.43% | [5] -24.5% | [6] -23.7% | [8] -35.5% | [9] -40.1% | [10] -39.7% | [20] 8.06%
inactive: [1] 10.5% | [4] 15.5% | [7] 50.5% | [11] 28.9% | [12] 34.5% | [13] 22.3% | [14] 51.9% | [15] 13.3% | [16] 13% | [17] 44.4% | [18] 48.8% | [19] 30.6%

Cn1ccnc1C(=O)/C=C/C=C/c1ccc(C(=O)Nc2ccc(F)cc2)cc1
active: [1] -36.8% | [2] 0.045% | [5] -1.47% | [9] -65.7% | [13] 1.94%
inactive: [3] 51.7% | [4] 39.6% | [6] 41.8% | [7] 30.4% | [8] 32.8% | [10] 39.7% | [11] 90.8% | [12] 33.4% | [14] 44.3% | [15] 61.2% | [16] 21.9% | [17] 37.2% | [18] 62% | [19] 10.3% | [20] 12.3%
